High-throughput results: PubChem BioAssay, several laboratories
TNAP act DEA: activates human TNAP at intermediate phosphate acceptor concentration; P05186; purified TNAP, CDP-star luminescence, 100 mM DEA, 30 min; hits give high values; scale: 0 levamisole-inhibited, 1 vehicle-only enzyme; activation factor at 20 µM; 64,000 tested, under 10 active;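 active = activation factor of at least 2 at 20 µM, relative to controls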
SKBR3 24h inh: SK-BR-3 proliferation inhibitors; hit rate 0.47% among 41,000; viability, % at 10 µM; AID 847; SK-BR-3 viability, CellTiter-Glo ATP luminescence, 24 h; hits give low values;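 active = viability at or below the median of all test compounds minus 3 SD, in both replicates if run twice, cut at about 45% in these data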;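 note: 100% = median untreated cell wells and 0% = median positive control drug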
BAP1 block: human BAP1 deubiquitinase inhibition; recombinant BAP1, Ub-AMC hydrolysis fluorescence kinetic; hits give low values; activity remaining (% of control), % at 20 µM; hit rate 0.48% among 72,000; AID 436;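 active = activity remaining at or below 50% of control, provided the compound also passes the data quality filters; inactive = the rest, including low values that fail the filters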;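 note: 100% = DMSO wells rate and 0% = substrate alone blank rate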
S1P1 ag-PAM: activates or potentiates agonism at human S1P1 receptor. activation, % at 9.5 µM. hit rate 0.57% among 56,000. AID 449. S1P1 CRE-bla cells, forskolin, beta-lactamase FRET, potentiator mode; S1P1 agonist co-added at EC20, 2 nM; 100% = saturating reference agonist, 0% = basal. P21453;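 active = activation above a cutoff set at the mean activation of all tested compounds plus 3 SD, cut at about 54% in these data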;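 note: forskolin at 4 µM as EC80 and the EC20 agonist is SEW2871; 100% = SEW2871 at its EC100 plus forskolin at EC80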
Her2 expr inh: lowers expression of human Her2 kinase; P04626; SKBR-3 HER2 protein level, AlphaScreen, 18-24 h; hits give low values; HER2 level % of control, % at 10 µM; hit rate 0.69% among 65,000;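 active = HER2 level under 5% of the carrier-only control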;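 note: 100% = DMSO carrier and 0% = 500 nM PU-H71 HSP90 inhibitor; lower value means stronger loss of Her2 protein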
Hsp90 inh: displaces geldanamycin probe from tumor Hsp90. P07900. NCI-N417 lysate Hsp90, Cy3B-geldanamycin FP displacement. inhibition, % at 30 µM. hit rate 0.35% among 64,000. AID 429;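 active = inhibition above 50%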;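 note: 0% = tracer plus lysate wells and 100% = tracer alone without lysate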
The depositor's hits bear a star. Only some compounds are listed: those with a hit (about 1.9% of all), similar ones and a draw of the others.

What do the screens show for `CCOC(=O)c1cnc(-n2nc(C)cc2C)nc1NC`?
TNAP act DEA: 1; SKBR3 24h inh: 114; BAP1 block: 59; S1P1 ag-PAM: -6; Her2 expr inh: 98; Hsp90 inh: -2

How did Cc1ccc(-c2nn3c(C)nnc3s2)cc1NC(=O)c1ccc(-c2cccc(Cl)c2)o1 do in these assays?
TNAP act DEA: 0.9; SKBR3 24h inh: 33*; S1P1 ag-PAM: -49; Her2 expr inh: 16; Hsp90 inh: -11

Results for CCOc1ccc2[nH]c(=O)c(CN(CC3COCCO3)C(=O)C3CC3)cc2c1 (stereo unspecified) ?
TNAP act DEA: 1; Her2 expr inh: 67; Hsp90 inh: 41

What do the screens show for `O=C(c1cccn2c(=O)c3cc(Br)ccc3nc12)N1CCN(c2ccccn2)CC1`?
TNAP act DEA: 0.9; BAP1 block: 94; Her2 expr inh: 42; Hsp90 inh: 0

Results for CCCn1c(NC(=O)c2ccco2)nc2ccccc21 ?
TNAP act DEA: 0.9; BAP1 block: 88; S1P1 ag-PAM: 19; Her2 expr inh: 0.7*; Hsp90 inh: -2

What do the screens show for `CCC(NC(=O)Nc1ncccc1C)(C(F)(F)F)C(F)(F)F`?
TNAP act DEA: 0.9; SKBR3 24h inh: 90; S1P1 ag-PAM: 2; Her2 expr inh: 87; Hsp90 inh: 0

Results for O=C(CCCSc1nc2sc3c(c2c(=O)[nH]1)CCC3)NCCO ?
TNAP act DEA: 1; BAP1 block: 91; S1P1 ag-PAM: 8; Her2 expr inh: 92; Hsp90 inh: 3

What do the screens show for `COc1cc(-c2nnc(CSc3nc4ccccc4s3)o2)cc(OC)c1OC`?
TNAP act DEA: 0.9; BAP1 block: 81; S1P1 ag-PAM: -41; Her2 expr inh: 87; Hsp90 inh: -7

Results for C=CCOc1ccccc1CNCc1cccnc1 ?
TNAP act DEA: 0.9; SKBR3 24h inh: 135; BAP1 block: 146; S1P1 ag-PAM: -19; Her2 expr inh: 99; Hsp90 inh: 2

Results for O=C1c2c(O)cc(O)cc2OC(c2ccc(O)c(O)c2)C1O (stereo unspecified) ?
BAP1 block: 98; Hsp90 inh: 71*

Results for COc1ccc(CCNc2oc(COc3ccccc3F)nc2C#N)cc1 ?
TNAP act DEA: 0.9; SKBR3 24h inh: 103; BAP1 block: 87; S1P1 ag-PAM: 6; Her2 expr inh: -30*; Hsp90 inh: -1

What do the screens show for `CSCC[C@H](NC(=O)NCc1ccc(F)cc1)C(=O)O`?
TNAP act DEA: 0.9; SKBR3 24h inh: 100; BAP1 block: 99; S1P1 ag-PAM: 7; Her2 expr inh: -15*; Hsp90 inh: 3

Results for CN(C)CC1(c2ccccc2)CCCC1 ?
TNAP act DEA: 1; SKBR3 24h inh: 25*; BAP1 block: 114; S1P1 ag-PAM: 14; Her2 expr inh: 90; Hsp90 inh: 1

What do the screens show for `CCCCCn1c(CN2CCN(c3cc(Cl)ccc3C)CC2)nc2c1c(=O)[nH]c(=O)n2C`?
TNAP act DEA: 0.9; BAP1 block: 54; S1P1 ag-PAM: -27; Her2 expr inh: 144; Hsp90 inh: 2

What do the screens show for `O=C(NC1CCCCC1)C1CC(O)CN1C(=O)OCc1ccccc1` (stereo unspecified)?
TNAP act DEA: 0.8; BAP1 block: 104; S1P1 ag-PAM: -16; Her2 expr inh: 102; Hsp90 inh: 1

How did CCn1nc(C(=O)O)c(=O)c2cc3c(cc21)OCO3 do in these assays?
TNAP act DEA: 0.9; SKBR3 24h inh: 82; BAP1 block: 54; S1P1 ag-PAM: -11; Her2 expr inh: 117; Hsp90 inh: 6

Results for O=C1C(SCCO)=C(SCCO)C(=O)c2ccccc21 ?
BAP1 block: 60; Hsp90 inh: 89*

Results for Cc1ccc(NC(=O)CNc2cccc(C)c2C)c(C)c1 ?
TNAP act DEA: 0.8; BAP1 block: 96; S1P1 ag-PAM: 10; Her2 expr inh: -28*; Hsp90 inh: -2

How did CC(=O)c1sc(NC(=O)C=C(C)C)nc1C do in these assays?
TNAP act DEA: 1; SKBR3 24h inh: 96; BAP1 block: 94; Her2 expr inh: 95; Hsp90 inh: -2

How did COc1ccc(-n2c(NC(=O)c3ccco3)c(C#N)c3nc4ccccc4nc32)cc1 do in these assays?
TNAP act DEA: 0.9; SKBR3 24h inh: 85; BAP1 block: 58; S1P1 ag-PAM: -31; Her2 expr inh: 44; Hsp90 inh: 41

What do the screens show for `Cc1nnc(SCC(=O)N2CCN(Cc3ccccc3)CC2)s1`?
TNAP act DEA: 1; SKBR3 24h inh: 99; BAP1 block: 78; Her2 expr inh: 120; Hsp90 inh: -5

What do the screens show for `COc1cccc2sc(Nc3nc(-c4ccccn4)cs3)nc12`?
TNAP act DEA: 1.1; SKBR3 24h inh: 94; BAP1 block: 62; S1P1 ag-PAM: 72*; Her2 expr inh: 71; Hsp90 inh: 11

How did O=C(CCCN1C(=O)CSc2ncccc21)N1CCN(Cc2ccccc2)CC1 do in these assays?
TNAP act DEA: 0.9; BAP1 block: 96; S1P1 ag-PAM: -16; Her2 expr inh: 94; Hsp90 inh: -3

Results for Cc1cc(-c2cc(N)n(-c3ccccc3)n2)c(C)n1C1CCCC1 ?
TNAP act DEA: 0.9; SKBR3 24h inh: 43*; BAP1 block: 77; S1P1 ag-PAM: 8; Her2 expr inh: 57; Hsp90 inh: -9

How did c1cnc(N2CCN(Cc3c[nH]c4ccccc34)CC2)nc1 do in these assays?
TNAP act DEA: 0.9; SKBR3 24h inh: 87; S1P1 ag-PAM: 8; Her2 expr inh: 18; Hsp90 inh: -5

What do the screens show for `O=C(CN1CCN(c2ccccc2F)CC1)Nc1ccccc1F`?
TNAP act DEA: 0.9; BAP1 block: 89; S1P1 ag-PAM: -20; Her2 expr inh: 112; Hsp90 inh: -1

How did CN1CCN(c2ccc(Cl)cc2NC(=O)c2ccc(S(=O)(=O)N3CCCCCC3)cc2)CC1 do in these assays?
TNAP act DEA: 0.9; BAP1 block: 74; S1P1 ag-PAM: -9; Her2 expr inh: -6.0*; Hsp90 inh: 0

How did CCc1ccc(C2CC(=O)N3CN(c4ccccc4)CSC3=C2C#N)cc1 (stereo unspecified) do in these assays?
TNAP act DEA: 0.9; BAP1 block: 64; S1P1 ag-PAM: -12; Her2 expr inh: -18*; Hsp90 inh: -1

Results for COc1cc(CSc2nnnn2-c2ccc(C)cc2)cc(OC)c1OC ?
TNAP act DEA: 1; SKBR3 24h inh: 78; BAP1 block: 109; S1P1 ag-PAM: 102*; Her2 expr inh: 46; Hsp90 inh: -1

What do the screens show for `CC(=O)c1c(C)nc(-c2ccc3c(c2)OCO3)n1O`?
TNAP act DEA: 0.9; SKBR3 24h inh: 76; BAP1 block: 95; S1P1 ag-PAM: -3; Her2 expr inh: 78; Hsp90 inh: 2

Results for CCOC(=O)c1c(C)[nH]c(C(=O)OC/C(O)=C(\C#N)c2nc3ccccc3[nH]2)c1C ?
TNAP act DEA: 1; BAP1 block: 61; S1P1 ag-PAM: -18; Her2 expr inh: -3.7*; Hsp90 inh: -12
